Structures are written as SMILES. The whole screen tested about 2,100 compounds, of which about 590 (28%) were called active. Inconclusive results (about 42%) are left out. Calls come from the whole dose curve; as a rule, active = well fitted inhibition curve with a large enough effect; inconclusive = small, poorly fitted or top-dose-only effect; inactive = flat fitted curve, though single readings scatter. The list shows a part of the results.
Potency is the fitted concentration of half-maximal effect.

Chain of DNA dC->dU-editing enzyme APOBEC-3F (Homo sapiens) (Q8IUX4 whole entry, looked up): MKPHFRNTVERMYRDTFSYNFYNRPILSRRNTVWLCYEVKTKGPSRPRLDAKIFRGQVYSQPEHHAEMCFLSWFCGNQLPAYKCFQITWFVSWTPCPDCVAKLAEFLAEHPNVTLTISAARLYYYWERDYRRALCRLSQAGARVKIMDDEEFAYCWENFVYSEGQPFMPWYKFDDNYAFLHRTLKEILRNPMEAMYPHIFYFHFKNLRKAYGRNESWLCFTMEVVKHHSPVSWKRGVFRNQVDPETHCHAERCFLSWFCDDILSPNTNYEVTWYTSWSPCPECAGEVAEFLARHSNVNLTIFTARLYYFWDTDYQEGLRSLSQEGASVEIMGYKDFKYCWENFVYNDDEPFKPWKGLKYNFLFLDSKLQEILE

The target in the assay is DNA dC->dU-editing enzyme APOBEC-3F (Homo sapiens) (UniProt Q8IUX4). The assay can be described thus: qHTS for inhibitors of Vif-A3F interactions: Cherry picks.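 For max response: % of control where 0% means no effect; active compounds raise eYFP fluorescence by blocking Vif-driven A3F loss.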 Note: nearly all actives have a fitted effect of over 70% in size. The following applies: HeLa A3F-eYFP + Vif (tagged APOBEC3F with the HIV-1 protein that degrades it), eYFP fluorescence, 24 h. The method, boiled down:
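HeLa cells stably expressing A3F-eYFP plus Vif, cultured overnight, then exposed to compounds at several concentrations for 24 h at 37 deg C. Reduced Vif-driven degradation read as rising eYFP fluorescence (488 nm ex/500-530 nm em) by laser-scanning cytometry; MG132 as positive control.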
On the technique in general: qHTS replaces the single test concentration by a dilution series.
In the case of `COc1ccc2cc(-c3nc(Cl)c4c5c(sc4n3)CC(C)CC5)c(=O)oc2c1` (stereo not given), the Potency was 5.8 µM (active). Take `O=C(O)c1ccccc1/C=N/Nc1ccc(S(=O)(=O)N2CCOCC2)cc1[N+](=O)[O-]`: the max response was -0.875% (inactive). `COc1cc(/C=C2\SC(=S)N(Nc3ncc(C(F)(F)F)cc3Cl)C2=O)ccc1O`: the Potency is 18.4 µM (active). On the same count and under the same terms, to `CN(C)c1ccc(/C=C/c2ccnc3ccc(N)cc23)cc1` belongs 20.6 µM (active); to `Cc1cc(N2CCCC2)ccc1/C=C1\NC(=S)N(C)C1=O`, 1.84 µM (active). Same read-out and setting: to `CC(C)OC(=O)c1cc(C(=O)c2cc(F)ccc2O)coc1=N` belongs 23.1 µM (active). `Cc1c(N/N=C(\C#N)C(=O)c2ccc(Cl)cc2)c(=O)n(-c2ccccc2)n1C`: the max response was -12.8% (inactive). As for `Cc1[nH]c2ccccc2c1/C=C/c1ccc2ccccc2n1`, the Potency was 7.31 µM (active). The same measure, in the same setting: the result for `O=C(C[n+]1cccc2cc(Cl)ccc21)c1ccc(I)cc1` reads 20.6 µM (active); that for `COc1ccc(C(=O)c2sc3nc(-c4ccc(C)cc4)cc(C(F)(F)F)c3c2N)cc1`, 8.2 µM (active); that for `COc1cccc2nccc(/C=C/c3ccc(N(C)C)cc3)c12`, 20.6 µM (active). Take `COCc1ccc(O)c2ncccc12`: the max response was 1.62% (inactive). The same measure, in the same setting: the result for `NC(=S)N/N=C/c1cccc(O)c1O` reads -21% (inactive). Take `CCOc1cc(N(CC)CC)ccc1/C=C(/C#N)c1nc2ccccc2[nH]1`: the Potency was 1.46 µM (active). Turning to `Cc1cccc(-n2c(N)c(-c3nc4ccccc4n3C)c3nc4ccccc4nc32)c1`, the max response was -0.799% (inactive). Same read-out and setting: to `CC(=O)/C(=C\N(C)C)Sc1ccc(Cl)cc1` belongs 1.31% (inactive). Turning to `COC(=O)c1sc(-c2cccs2)cc1NC(=O)/C=C/C(=O)O`, the max response was -22.3% (inactive). Regarding `Cc1ccc2nc(/C(C#N)=C/c3ccc(-c4ccc(C(=O)OC(C)C)cc4)o3)[nH]c2c1`, the Potency is 2.06 µM (active). Turning to `C/C(=N/Nc1ccc([N+](=O)[O-])cc1)c1c[nH]c2ccccc12`, the Potency is 9.2 µM (active).

In the case of `CCC(=Nc1ccccc1O)C1=C(O)CC(c2ccccc2)CC1=O` (stereo not given), the max response is -8% (inactive). The same measure, in the same setting: the result for `COc1cccc(N=C2NC(=O)/C(=C/c3cc([N+](=O)[O-])ccc3O)S2)c1` reads -16.1% (inactive). As to `O=C(NC(=S)N1CCN(C2CCCCC2)CC1)c1ccccc1`, the max response was 3.13% (inactive).

`COc1ccc(NC(=O)CSc2ccc3c4c(cccc24)C(=O)c2ccccc2-3)cc1`: the Potency is 8.2 µM (active). On to `CN(C)c1ccc(/C=C/c2cc(N(C)C)nc3ccccc23)cc1`, for which the Potency was 9.2 µM (active). Consider `Cc1cc(-n2c(SCC(=O)Nc3ccc(Br)cc3)nc3n[nH]c(C)c3c2=N)ccc1Cl`, for which the max response is -24.1% (inactive). Same read-out and setting: to `O=C(N/N=C/C=C/c1ccco1)c1ccncc1` belongs -0.284% (inactive); to `Cc1ccc(-c2cc(C(=O)N/N=C/C(Br)=C/c3ccccc3)n[nH]2)o1`, -23.7% (inactive). Take `Cc1cc(/C=C2\SC(=S)N(Cc3ccco3)C2=O)c(C)n1-c1ccccc1`: the Potency was 18.4 µM (active).

With `Cc1ccc2oc(/N=C(\N)NC(=O)C(C)(C)C)nc2c1`, the max response was -3.74% (inactive).

`Cc1ccc(/C=N/NC(=O)c2nc3nc(C)cc(C)n3n2)cc1`: the max response was 1.02% (inactive).

`CC[N+](C)(C(=O)O)/C(=C\c1ccccc1)c1ccnc2ccccc12` (stereo not given): the Potency is 20.6 µM (active). Regarding `CCN1/C(=C/c2cc[n+](C)cc2)C=Cc2cc(C)ccc21`, the Potency was 11.6 µM (active).

Take `O=C(Oc1ccc(Cl)c2cccnc12)c1ccco1`: the max response is -0.0527% (inactive).

`CC1C/C(=N\NC(N)=S)c2cc(Cl)ccc2S1` (stereo not given): the max response was -5.07% (inactive).

`CC[n+]1ccccc1/C=C/c1ccc(N(C)C)cc1`: the Potency was 20.6 µM (active).

As to `O=C(Nc1nc(NC(=O)c2ccco2)n(-c2ccccc2)n1)c1ccccc1`, the max response was -10.5% (inactive).

Turning to `CN(C)c1ccc(/C=C/C=C/c2ccnc3ccccc23)cc1`, the Potency is 2.59 µM (active). Still for that read-out and setting: the result for `O=C(Nc1cc(F)cc(F)c1)c1ccc(NCCc2ccccc2)c([N+](=O)[O-])c1` reads 20.6 µM (active); that for `C[n+]1ccc(/C=C/c2c[nH]c3ccc(F)cc23)cc1`, 16.4 µM (active).

Regarding `O=C(/C=C/c1ccco1)NC(=S)Nc1ccc(N2CCCC2)cc1`, the max response was -28% (inactive). On the same count and under the same terms, to `COc1cnc(-c2ccccn2)nc1Oc1ccc(F)cc1F` belongs 2.31% (inactive). Consider `Cc1ccc(S(=O)(=O)C(C#N)c2nc3ccccc3nc2N2CCCC2)cc1` (stereo not given), for which the max response is -28.7% (inactive). Turning to `S=c1[nH]nc(-c2cccnc2)n1/N=C/C(Cl)=C\c1ccccc1`, the max response is -29.6% (inactive). As for `O=[N+]([O-])c1ccc(N/N=C/c2c[nH]c3ccccc23)c(S(=O)(=O)Nc2ccc(Cl)cc2)c1`, the Potency was 18.4 µM (active). For the molecule `Fc1ccc(CNc2nc3ccccc3n3nnnc23)cc1`, the Potency was 23.1 µM (active). In the case of `C[n+]1ccc(/C=C/c2cc[n+](C)c3ccccc23)c2ccccc21`, the Potency was 11.6 µM (active). As to `COc1cc2c3nnc(-c4ccc(F)cc4)c-3cn(Cc3ccc(C)cc3)c2cc1OC`, the Potency was 9.94 µM (active). Regarding `O=C(NC1CCCCC1)c1cccc2c1C(=O)c1ccc(N3CCC(Cc4ccccc4)CC3)cc1S2(=O)=O`, the Potency was 12.5 µM (active). With `O=c1[nH]c2ccccc2n2c(=S)[nH]nc12`, the max response is -3.48% (inactive). On to `Cc1cccc2[nH]cc(/C=C3/C=Nc4ccccc43)c12`, for which the Potency was 23.1 µM (active). For `Cc1ccc(S(=O)(=O)N2CCCCC2CCNC(=O)C(=O)NCc2ccco2)cc1` (stereo not given), the max response is -26.1% (inactive).

With `Cc1c(N=C2N=C(NC(=O)c3cccs3)c3ccccc32)c(=O)n(-c2ccccc2)n1C`, the Potency was 15.8 µM (active). On the same count and under the same terms, the result for `CCCOc1ccc(C(=O)Nc2cccc(NC(=O)c3ccc(Cl)cc3Cl)c2)cc1` reads 16.4 µM (active). Same read-out and setting: to `COc1ccc(/C=C2\C(=O)NC(=S)N2C(=O)c2ccc(F)cc2)cc1` belongs 13 µM (active). Take `N#C/C=C/N1CCN(C(=O)c2ccco2)CC1`: the max response was 0.169% (inactive). On the same count and under the same terms, to `CN(C)S(=O)(=O)c1ccc(N2CCCC2)c(C(=O)N2CCN(S(=O)(=O)c3ccc(F)c(F)c3)CC2)c1` belongs 3.41% (inactive). As for `CCc1c(C)nc(SCC(=O)c2cccs2)c(C#N)c1C`, the max response was 0.208% (inactive). As to `CCNC(=S)N/N=C(\C)c1ccc(N2CCOCC2)cc1`, the max response was -0.726% (inactive). `C=CCN=c1scc(-c2ccc(F)cc2)n1/N=C/c1ccccn1`: the max response was 5.22% (inactive). Consider `Clc1ccccc1C1CC(c2ccccc2)=Nc2ccccc2N1` (stereo not given), for which the max response was -7.9% (inactive).

The values above are taken from PubChem BioAssay AID651814 (National Center for Advancing Translational Sciences (NCATS), 2012).
